About 83,000 compounds went through this panel and 20% of them were active in at least one assay; those are over-represented in the sample as a whole.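 Cell lines were cultured in 96-well plates, exposed to a single compound concentration, and assessed for percent growth 48 hours later.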 Values without a mark were called inactive. Calls of active or inactive are those of the source.
System: U251 CNS
Experiment: NCI-60 one-dose screen, 48 h (100 = growth as untreated, 0 = no growth, -100 = all killed)
Conditions: 10 µM unless noted
Description: Growth inhibition of the U251 human tumor cell line is measured as a screen for anti-cancer activity. Cells are grown in 96 well plates and exposed to the test compound for 48 hours. Compounds are tested at a single concentration, which is 10^-5 M for most compounds. The reported endpoint is percent growth (GI% or GIPRCNT), where numbers from 0 - 100% represent growth inhibition, and numbers from -100% - 0 represent cell death. For example, a value of 40 represents 60% growth inhibition. A value of 0 means no net growth occurred over the course of the experiment. A value of -40 indicates 40% of cells at the beginning of the experiment died by the end of the experiment. A value of -100 means all cells are dead at the end of the experiment.
NCI-60 Human Tumor Cell Lines Screen was performed using the standard one-dose NCI protocol, which is described in more detail at https://dtp.cancer.gov/discovery_development/nci-60/default.htm.
Compounds with GIPRCNT values below 10 were considered active. Activity score was based on GIPRCNT using the following formula: […]
Score is 0 for GIPRCNT values of 100 or above, 50 for GIPRCNT values of 0, and 100 for GIPRCNT values of -100.

| Compound | growth |
| --- | --- |
| O=C1Nc2c(ccc(Cl)c2Cl)/C1=C\c1cc(C(F)(F)F)cc(C(F)(F)F)c1 | -54.2% (active) |
| c1ccc(-c2cc3n4c(-c5ccccc5)nn(-c5ccccc5)c4cnc-3n2)cc1 | 26.4% |
| COc1ccc(/C=C\c2cc(OC)c(OC)c(OC)c2)cc1OCC(=O)Nc1ccc2nc(C)sc2c1 | 38.3% |
| COc1cc(C2CC(=O)c3ccccc3N2)cc(OC)c1OC (stereo not given) | 88.5% |
| CCCCN(CCCC)CCCn1c(-c2ccccc2)ccc1-c1ccccc1 | 58.3% |
| CCCn1c(=O)[nH]c(N)c([C@H]2c3ccccc3Oc3[nH]c(=O)n(CCC)c(=O)c32)c1=O | 81.8% |
| Cc1ccc(OC(=O)c2ccc(Cl)cc2)cc1 | 102% |
| O=C1/C(=C/C(Cl)=C/c2ccccc2)SC(=S)N1CCc1ccc(O)cc1 | -58.3% (active) |
| COc1ccc2nc(NC(=O)CSc3nnc4n3S(=O)(=O)c3ccccc3N4c3ccccc3)sc2c1 | 94.9% |
| O=[N+]([O-])c1ccc(Nc2nc(NCCN3CCOCC3)ncc2[N+](=O)[O-])cc1 | 88.6% |
| COc1cccc(NC(=O)c2sc3nc(C)c(C(C)=O)cc3c2N)c1 | 33.7% |
| CCOc1ccc(-n2nc(C(=O)Nc3ccccc3)nc2-c2cc(OC)c(OC)c(OC)c2)cc1 | 36.1% |
| CC1=C[C@H]2c3c(c(O)c(O)c4oc5c(C)cccc5c(=O)c34)[C@H](c3cc(O)c(O)c4oc5c(C)cccc5c(=O)c34)[C@H]2C(C)(C)C1 | 11.3% |
| COc1ccc(-c2n[nH]nc2-c2csc3ccccc23)cc1OC | 22.1% |
| Cn1c(NCCc2ccc(O)c(O)c2)nc2c1c(=O)n(Cc1ccc(Cl)c(Cl)c1)c(=O)n2C | 77.9% |
| NCCNc1nc(Nc2ccc(-c3nc4ccccc4[nH]3)cc2)c2cn[nH]c2n1 | -55.4% (active) |
| COc1ccc2cc(-c3nn(-c4ccc(C(=O)O)cc4)cc3CO)ccc2c1 | 104% |
| COc1cc2c(cc1O)CC[C@@H]1[C@@H]2CC[C@]2(C)[C@@H](NCCN(C)C)CC[C@@H]12 | -92.3% (active) |
| COC[C@H](C)n1c(C2CCOCC2)nc2cnc3cc(-c4c(C)noc4C)c(OC)cc3c21 | 54.1% |
| CCc1nnc(CNc2ccc(Cl)cc2)o1 | 98.2% |

| Compound | growth |
| --- | --- |
| N#Cc1nnn(-c2ccc(S(N)(=O)=O)cc2)c1NCC(=O)c1ccccc1 | 93.6% |
| CSc1ccc(-c2ccccc(=O)c2O)cc1 | 9.54% (active) |
| O=C(N/N=C/c1ccccc1O)c1ccccc1Nc1ccnc(C(F)(F)F)c1 | 18.8% |
| COc1cc(-c2nn(-c3ccc(Br)cc3)cc2C(=O)O)ccc1O | 109% |
| COc1ccc(-c2nc(SCC(=O)Nc3ccc(C(=O)/C=C/c4ccc(Cl)cc4)cc3)[nH]c(=O)c2C#N)cc1 | -15.3% (active) |
| CN(C)CCCNc1c2ccccc2nc2ccccc12 | 77.1% |
| CCNC(=O)Oc1ccc(/C(=C(\C)c2ccc(Cl)cc2)c2ccc(OCCN(CC)CC)cc2)cc1 | 21.1% |
| COc1ccc(CN2c3ccccc3Oc3ccccc32)cc1F | 39.5% |
| COc1ccc(CN2c3ccccc3Oc3ccccc32)cc1O | 24% |
| CCOC(=O)n1cc(-c2nonc2-c2cn(C)c3ncccc23)c2cc(F)ccc21 | 77.2% |
| CC1=CC(=NN=c2cc(C)n([O-])c(C)c2)C=C(C)[N+]1=O | 91.2% |
| COc1cc(-c2nn(-c3ccc(C(=O)O)cc3)cc2C(=O)O)ccc1O | 78.5% |
| CCCOc1cc2ccccc2cc1C(=O)Nc1nc(N)c2c(ccc3nccc32)[nH]1 | -83.5% (active) |
| CC(C)(C)c1cc(/C=N\NC(=O)/C=C/C=C/c2ccc3c(c2)OCO3)c(O)c(C(C)(C)C)c1 | 84% |
| Cc1cc(N2CCCC2)nc(NC2CCCC(Nc3ccnc4cc(Cl)ccc34)C2)n1 (stereo not given) | -96.1% (active) |
| CC1=C[C@H]2c3c(c(O)c(O)c4oc5ccccc5c(=O)c34)[C@H](c3cc(O)c(O)c4oc5ccccc5c(=O)c34)[C@H]2C(C)(C)C1 | 5.08% (active) |
| CCOC(=O)c1sc2nc(-c3cccc(OC)c3)nc(N3CCOCC3)c2c1C | 86.9% |
| CCC([N+](=O)[O-])S(=O)(=O)c1ccc(C)cc1 (stereo not given) | 100% |
| COc1ccc(S(=O)(=O)N2CC3(COC3)C2)cc1NC(=O)c1[nH]c(C)c2c1CCCCC2=O | 62.8% |
| COc1ccc(-c2nc3cc(C(=O)Nc4cc(OC)c(OC)c(OC)c4)ccc3n2C2CCCCC2)cc1 | 96.6% |
